Reference: PubChem BioAssay (NCI)
Compounds without any hit were thinned out: in the full panel of roughly 83,000, 20% have a hit.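 A percent growth of 40 corresponds to 60% growth inhibition; 0 means no net growth; -100 means all cells died. Active threshold: below 10.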 Values without a mark were called inactive. Activity calls are given as the source filed them.

Test system: HL-60(TB) leukemia
Assay: NCI-60 one-dose screen, 48 h (100 = growth as untreated, 0 = no growth, -100 = all killed)
Settings: 10 µM unless noted

Compound	growth
Cc1ccc(NC(=O)N[C@@H](Cc2cc(F)cc(F)c2)C(=O)N[C@@H]2C(=O)N3CCC[C@H]3C(=O)N3CCCC[C@H]3C(=O)N[C@@H](C)C(=O)N3C[C@H](C)C[C@H]3C(=O)O[C@H]2C)cc1	11.6%
CCSc1ccc([C@@H]2[C@@H](O)C(=O)N2c2cc(OC)c(OC)c(OC)c2)cc1	-35.4% (active)
O=C1C(Cl)=C(Cl)C(=O)c2c1nc1n2CCCC1	74.8%
O=c1c2cccc3c(Nc4ccc(Br)cn4)ccc(c32)c2nc3ccccc3n12	128%
C[N+](C)(C)c1ccc(CC2c3ccccc3-c3ccccc32)cc1	47.8%
O=c1[nH]c(=O)c2cc(Cl)cc(Cl)c2[nH]1	100%
CSc1nc(=O)n(Cc2ccc(F)cc2)c(=O)n1Cc1ccc(C)cc1	90%
O=C1c2cc([N+](=O)[O-])ccc2-c2cc(Cl)c(NC(=O)C(F)(F)F)cc21	75.6%
CC(C)c1ccc(Nc2n[nH]c(=S)s2)cc1	97.7%
COc1cc(C2c3cc4c(cc3C(OC(=O)C[n+]3ccccc3)C3COC(=O)C23)OCO4)cc(OC)c1OC (stereo not given)	-32.5% (active)
O=C(N/N=C/c1ccccc1Cl)C(=O)Nc1cccc(C(F)(F)F)c1	106%
O=C=NC(c1ccccc1)(c1ccccc1)c1ccccc1	102%
COc1nccc2c(Sc3ccccc3)nc(N)nc12	97.6%
CC1(C)N=C(N)N=C(N)N1c1cccc(CCCCOc2ccccc2)c1	13.6%
COc1ccccc1CNCCCN1C(=O)c2ccc3c4c(ccc(c24)C1=O)C(=O)N(CCCNCCNCCCN)C3=O	0.848% (active)
Nc1cc2c(cc1Br)-c1c(C(=O)O)cccc1C2O (stereo not given)	77.8%
Oc1[nH]c2ccccc2c1/C=c1/ccc2c(c1)N=C(c1ccc(C(F)(F)F)cc1)N=2	74.3%
CCCCC(CC)COC(C)=O (stereo not given)	100%
CNc1nc2c(s1)C(c1cccc(F)c1)CC(=O)N2 (stereo not given)	97.5%
Cc1ccc(N(C(=O)CCc2c[nH]c3ccccc23)[C@H](C(=O)Nc2ccc(Cl)cc2)c2cccc([N+](=O)[O-])c2)cc1	70.7%

Compound	growth
O=C1/C=C/[C@@H](O)[C@@H]2C[C@@H](O)C[C@H]2/C=C/CCC[C@H](CCOCc2ccccc2)O1	0.107% (active)
COc1ccc(-n2c(C(O)c3ccccc3)n[nH]c2=S)cc1 (stereo not given)	119%
CN1C(=O)N(C)[C@H]2NC(NN)=N[C@H]21	102%
NC(Cc1ccc(O)c([N+](=O)[O-])c1)C(=O)O (stereo not given)	114%
CN(C)CCn1c2ccc(Br)cc2c2nc3ccccc3nc21	26.2%
Fc1ccc2c(c1)c(-c1nc(-c3c[nH]c4ncccc34)cs1)cn2CCCN1CCOCC1	21.9%
CCOc1c(C#N)nnc2c(C#N)c(NC(=O)c3ccccc3)nn12	104%
O=C(Nc1ccc(Oc2ccc(F)cc2)c(Cl)c1)c1cccnc1	83.2%
CCOC(=O)/C(=C/c1c(-c2ccccc2)[nH]c2ccccc12)C(=O)c1ccc(Cl)cc1	-10.6% (active)
Oc1ccc(CCl)c2cccnc12	81%
N=C(N)c1ccc(-c2ccc(-c3cccs3)s2)cc1F	-47.8% (active)
N#Cc1c(N)nc2c(nnn2-c2cccc(Br)c2)c1N	95.9%
O=c1ccc(N=Nc2ccc([N+](=O)[O-])cc2)ccc1O	10%
O=C(Nc1ccc2c(O)cc(S(=O)(=O)O)cc2c1)c1ccc([N+](=O)[O-])cc1	75.3%
C=C(C)[C@@H]1CC[C@]2(c3ncc(C)o3)CC[C@]3(C)[C@H](CC[C@@H]4[C@@](C)(CCC#N)[C@H](C(=C)C)CC[C@]43C)[C@@H]12	-27.9% [100 µM] (active)
COc1cc(C(=O)N/N=C/c2ccc(N(C)C)cc2)cc(OC)c1OC	-20% (active)
COc1cc(-c2nc3ccc(C)cc3[nH]2)ccc1OCC(=O)N=Nc1c(O)[nH]c2ccccc12	-34.3% (active)
COc1ccc(C2c3ccccc3NC(=O)N2C2CCN(C)CC2)c(OC)c1 (stereo not given)	92.7%
CCCOc1ccc(/C=N/Nc2cc(C)nc3ccc(Br)cc23)cc1	55.3%
COc1cc(-c2nc3cc(Cl)c(Cl)cc3[nH]2)ccc1OCC(=O)N=Nc1c(O)[nH]c2ccc(Cl)cc12	-32.7% (active)
